D1 antag – blocks dopamine activation of the human D1 receptor | P21728 | HEK293 TREx D1 cells, calcium flux, dopamine EC80; active compounds read low | activity change, negative = inhibition, % at 10 µM | 360,000 tested, 3.2% active | AID 504652; in the data active = activity change below about -30%; note: % is set by controls: 0 for no effect and ±100 for the full control effect
Target sequence (P21728 whole entry, looked up): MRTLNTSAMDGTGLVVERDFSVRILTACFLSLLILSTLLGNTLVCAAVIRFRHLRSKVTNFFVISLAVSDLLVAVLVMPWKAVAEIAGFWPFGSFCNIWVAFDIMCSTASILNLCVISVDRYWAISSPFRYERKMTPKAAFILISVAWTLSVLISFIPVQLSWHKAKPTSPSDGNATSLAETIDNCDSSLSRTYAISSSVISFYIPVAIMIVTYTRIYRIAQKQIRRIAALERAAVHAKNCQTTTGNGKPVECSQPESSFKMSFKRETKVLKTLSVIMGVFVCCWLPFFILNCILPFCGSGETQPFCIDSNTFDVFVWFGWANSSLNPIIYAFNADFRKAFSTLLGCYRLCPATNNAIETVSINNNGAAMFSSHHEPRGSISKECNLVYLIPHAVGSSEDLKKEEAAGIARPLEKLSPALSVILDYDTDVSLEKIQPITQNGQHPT
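Using tetracycline-induced force-coupled D1 Hek293 cells and a calcium dye, signals were followed for 180 s after compound, then for 180 s after EC80 dopamine, to detect inhibitors.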
D1 agonist – activates the human D1 dopamine receptor. AID 504660. HEK293 T-REx D1 cells, calcium flux, agonist mode. 360,000 tested, 1% active. activation, % at 2 µM; note: 0% is about no effect
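Inducible HEK293 T-REx D1 cells, force-coupled to calcium signalling, were plated at 4000 cells/well with tetracycline and held overnight at 30 C. After no-wash calcium dye loading, compound-evoked calcium rise over 180 s flagged agonists.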
TRHR agonist – TRH receptor (human) agonism; 360,000 tested, 0.18% active; P34981; activation, % at 2 µM; TRHR cells, calcium flux fluo-8, FDSS agonist mode; note: 0% is about no effect
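Steps: seed TRHR cells overnight; add fluo-8 no-wash Ca dye, RT 30 min–1.5 h; record 10 s baseline; pin-transfer compounds; monitor fluorescence 1 cycle/s for the agonist window. Calcium increases flag candidate agonists.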
TRHR enhancer – TRH receptor (human) allosteric enhancement. P34981. TRHR cells, fluo-8 calcium fluorescence, EC20 TRH enhancement. enhancement, % at 2 µM. 360,000 tested, 0.66% active. AID 493056; in the data active = enhancement above about 30%; note: 0% is about no effect
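TRHR-expressing cells loaded with fluo-8 calcium dye were read kinetically (ex 480/em 530) during compound addition, then stimulated with an EC20 of TRH (10 nM final). Enhancement of the Gq-mediated intracellular calcium response was scored.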
D1 potentiator – potentiators of human D1 dopamine receptor. P21728. HEK293 TREx D1 cells, calcium flux, dopamine EC20 potentiation. potentiation, % at 10 µM. 360,000 tested, 0.036% active. AID 504651; in the data active = potentiation above about 30%; note: 0% is about no effect
An asterisk follows results filed as active; . = not tested or not shown; ! = not active in a repeat. This is a sample that favours compounds with a hit; in the whole collection about 4.7% have one here. Cut-off read from the data, not from the text of the source, unless noted: active = activation above about 30%; inactive = the rest.

SMILES	D1 antag	D1 agonist	TRHR agonist	TRHR enhancer	D1 potentiator
Cc1ccc(C)c(S(=O)(=O)c2nnn3c2nc(NC(C)C)c2sccc23)c1	-60.4*	1.3	-0.2	-13.5	-7.2
COc1cc(C)nc(NS(=O)(=O)c2ccccc2)n1	-37.4*	2.4	0.1	23.5	-1.6
C/C=C(\C)CN1CCC(Oc2cc(C(=O)NC3CC3)ccc2OC)CC1	-3.4	1.7	0.8	3.8	-19.0
Cc1ccc(N=CC=C2OC(C)(C)C(C)(C)O2)c(C)c1	-41.9*	1.0	-0.2	4.0	-2.6
CSc1ncc(C(=O)Nc2cc(C)cc(C)c2)c(-c2ccccc2)n1	10.0	0.4	0.7	-6.3	-0.7
Cc1nc2nc(SCC(=O)NCCc3ccccc3)nn2c(C)c1Cc1c(F)cccc1Cl	5.4	-0.5	-0.2	3.8	1.1
c1ccc(Cc2ccc(OCCCNC3CCCC3)cc2)cc1	-23.5	55.6*	3.4	4.2	1.5
Cc1ccccc1CSCCNC(=O)CN(c1ccccc1)S(=O)(=O)N(C)C	-12.1	1.7	-0.7	-9.8	-0.6
CC(C)(C)c1ccc(C(=O)NCCOc2ccccc2F)cc1	8.1	0.7	1.2	-11.9	-3.4
Cc1ccc(C)c(CN2C(=O)C(=O)c3ccccc32)c1	-31.4*	-2.2	4.3	-3.7	-1.7
COc1ccc(CCC(C)NCCc2ccc(Cl)cc2Cl)cc1 (configuration not stated)	23.6	50.9*	3.5	8.7	-8.8
Cc1cc2c(SCC(=O)NC3CCCC3)ncnc2s1	-7.4	2.5	0.3	3.8	-2.0
CC(=O)c1cn(-c2ccc(Cl)cc2)c(=O)[nH]c1=O	-32.5*	-0.4	-0.3	-5.1	-1.4
CCOC(=O)c1c(C)[nH]c(C(=O)OC)c1CCC(=O)OC	-36.1*	0.5	-0.5	2.6	-3.2
Clc1ccc2c(NCc3ccccc3)ccnc2c1	-37.5*	20.8	2.0	16.6	-4.8
O=C(NCc1cccs1)C1CCCN1C(=O)Nc1ccccc1[N+](=O)[O-] (configuration not stated)	8.9	0.9	-0.1	-3.8	-3.6
CCOC(=O)c1ccc(CN(Cc2ccc(F)cc2)S(=O)(=O)c2ccc(F)c(C(=O)Nc3cc(Cl)ccc3OC)c2)cc1	22.5	-1.1	-0.1	-0.6	-0.1
Cc1cc2oc3c(c(=O)c2cc1C)C(c1ccc(F)cc1)N(CCCN1CCOCC1)C3=O (configuration not stated)	-20.1	0.5	-0.8	37.1*	4.0
CN(C)/N=C/c1ccc([N+](=O)[O-])cc1[N+](=O)[O-]	-2.7	3.8	-1.0	-1.5	-7.7
Cc1cc(N/N=C/c2ccccc2Cl)nc(NCc2ccccc2)n1	7.6	5.5	-1.4	0.5	0.6
CC(C)(C)NC(=O)C(c1ccncc1)N(Cc1cccs1)C(=O)Cn1nnc(-c2ccc(F)cc2)n1 (configuration not stated)	-32.9*	-0.2	0.7	-2.6	-2.0
CCC(Sc1nc2n[nH]c(C)c2c(=N)n1-c1cccc(Cl)c1C)C(=O)N(CC)CC (configuration not stated)	-40.9*	0.8	-0.2	-3.5	4.9
CCc1ccc(S(=O)(=O)N(C(=O)c2ccncc2)c2ccc3oc(C)c(C(=O)OC)c3c2)cc1	-2.2	1.0	-0.6	-4.5	-1.6
COc1ccc(Cl)cc1N/C(N)=N/c1nc(C)cc(=O)[nH]1	-19.7	1.0	-0.4	-2.9	-3.5
COc1ccc(CNc2nc3c(-c4ccc(C)cc4)nnn3c3ccccc23)cc1	-34.4*	4.5	0.2	43.9*	1.2
SMILES	D1 antag	D1 agonist	TRHR agonist	TRHR enhancer	D1 potentiator
CC(=O)c1cc(F)c(N2CCN(C(=O)c3ccco3)CC2)cc1C	-31.7*	22.2	-0.4	0.5	-6.2
COC(=O)c1ccc(S(=O)(=O)N2CCCCC2)o1	3.9	2.0	-0.3	35.9*	-0.1
COc1ccc(C(=O)Nc2ccc(-n3nncc3-c3ccc(OC)c(OC)c3)cc2)cc1	-8.8	2.2	0.1	12.4	-1.1
CCOC(=O)N1CCN(c2cc(=O)n(Cc3ccc(F)cc3)c(=O)[nH]2)CC1	-36.8*	0.8	0.6	2.3	-2.0
CCOC(=O)c1nnc2c(-c3ccc(OC)cc3)c(C)nn2c1N	-2.6	0.5	-4.3	0.6	2.5
Cc1cc(C)cc(NCc2cc3c(cc2[N+](=O)[O-])OCO3)c1	-33.4*	2.8	-0.4	-0.8	-2.3
CC1CCCCN1C(=O)c1ccc(OC2CCN(S(=O)(=O)N(C)C)CC2)cc1 (configuration not stated)	-24.0	10.7	0.7	-3.5	-0.1
N#C/C(=C\c1ccc(N2CCOCC2)o1)C(=O)Nc1ccc(O)cc1	-23.3	41.0*	17.2	1.7	3.0
CCn1cc(/C=N/NC(=O)c2ccc(C#N)cc2F)c2ccccc21	-0.2	-0.2	-0.5	3.1	-1.6
CC1(C)Cc2c(C#N)c(N3CCN(C(=O)c4ccccc4)CC3)nc(-c3ccco3)c2CS1	7.9	1.1	-0.9	32.8*	-0.5
Cc1cc(C(=O)NCCc2ccccc2)ccc1[N+](=O)[O-]	-17.1	1.7	-0.6	9.0	-5.9
Cc1cc(C)c(C(=O)CSc2n[nH]c(=O)n2C2CC2)cc1C	-36.6*	11.1	-0.8	-0.4	-8.9
Cc1cc(-n2c(C)nc3ccccc3c2=O)ccc1NC(=O)c1cccc([N+](=O)[O-])c1	.	-2.5	0.0	-0.7	2.8
Cn1c(=O)c(=O)n(C)c2cc(S(=O)(=O)CCC(=O)Nc3ccc(F)cc3)ccc21	18.9	0.4	-0.2	0.8	1.2
O=C(CC1C(=O)NCCN1C(=O)Nc1ccc(Cl)cc1)Nc1ccc(F)cc1 (configuration not stated)	-51.0*	2.2	0.5	-3.8	-7.7
Cc1cc(-c2nnc(SCC(=O)c3ccc(Cl)cc3)o2)no1	-33.3*	9.4	-0.7	4.2	-6.4
Cc1ccc(NC(=O)CCNS(=O)(=O)c2cccc3nonc23)cc1Cl	-31.6*!	3.2	-0.5	-8.3	-7.9
Cc1noc(C)c1COc1ccccc1C(=O)N(C)Cc1ccc(F)cc1	-10.8	2.3	0.6	-7.0	-3.6
CCOC(=O)c1cc(S(=O)(=O)N2CCN(c3cc(C)ccc3C)CC2)[nH]n1	-17.1	7.0	-1.0	-2.3	-2.0
Cc1c2ccccc2nc2c(F)c(N(C)C)c(F)c(F)c12	-5.5	61.8*	40.0*	4.0	-3.9
CCCCNC(=O)C1CC(=O)N(C2CCCCC2)C1 (configuration not stated)	135.7	31.5*	-0.1	10.8	1.2
COC(=O)c1ccccc1OC(=O)c1cc[n+]([O-])cc1	9.2	6.7	0.1	4.4	30.8*
